ELG1 DNA repair – ELG1-dependent DNA repair inhibition. HEK293T ELG1-luciferase reporter, luminescence, 16 h; DNA damage induced by 5-fluorouridine. Potency, µM (highest dose often 46.1 µM), inactives show at the highest dose activity change, negative = inhibition, actives largely listed as inhibitors. actives 2.3% (n = 330,000). AID 504467; note: potency is the fitted concentration of half-maximal effect; nearly all actives have a fitted effect of over 55% in size
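Step one: seed 2,000 cells per well. Step two: pin-transfer compound or DMSO alongside 5-fluorouridine. Step three: incubate 16 hr, 37 °C, 5% CO2. Step four: add ONE-Glo, wait 30 min, read luminescence.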
HT1080NT lethal – kills 2HG-producing HT-1080-NT fibrosarcoma cells; HT-1080-NT fibrosarcoma viability, CellTiter-Glo ATP luminescence, 48 h; AID 686970; Potency, µM (highest dose often 46.1 µM), inactives show at the top dose activity, negative = less viability, hits mostly cytotoxic; actives 1.6% (n = 360,000);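 note: NT is the 2HG producing partner of a matched IDH1 knockdown line; potency is the fitted concentration of half-maximal effect; 0% = DMSO-treated cells and -100% = media-only wells without cells; nearly all actives have a fitted effect of over 55% in size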
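HT-1080-NT; 750 cells/well; 5% FBS RPMI; 48 h compound, 37 degrees C; CellTiter-Glo luminescence; curve fitting and curve-class assignment.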
IL1B secr inh – inflammasome signaling inhibition, IL-1 beta readout | THP-1 LPS/ATP IL-1B secretion, AlphaLISA, 16 h; hits give low values | activity change, % at 57.5 µM | actives 4.7% (n = 360,000); in the data active = activity change below about -50%; inconclusive = mostly about -30% to -49%
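Secreted IL-1B measured by AlphaLISA bead assay after 16 h compound exposure of THP-1 cells; compounds (final up to 57.5 uM) added 1 h before LPS (250 ng/mL) and ATP (1.25 mM) stimulation; lower signal means less secretion.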
DT40 TDP1 no CPT – qHTS for Inhibitors of human tyrosyl-DNA phosphodiesterase 1 (TDP1): qHTS in cells in absence of CPT; AID 686978, 2013; DT40 Tdp1-/- hTDP1 cells, no CPT, ATP luminescence, 48 h; actives 15% (n = 420,000); Potency, µM (top dose mostly 46.2 µM), for the others: at the highest dose activity change, negative = growth inhibition, hits mostly inhibitors; note: potency is the fitted concentration of half-maximal effect; nearly all actives have a fitted effect of over 55% in size
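DT40 Tdp1-/-;hTDP1 cells, no CPT (DMSO vehicle only), 400 cells/well; compounds pin-transferred; ≥48 hr, 37 °C; CellTiter-Glo 30 min RT dark, luminescence read.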
HT1080 IDH1KD tx – kills HT-1080 cells with IDH1 knockdown. actives 2% (n = 360,000). HT-1080 IDH1 knockdown viability, ATP luminescence, 48 h. Potency, µM (doses to about 46.1 µM), without a hit: at the highest dose activity, negative = toxicity, most hits filed as cytotoxic;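 note: potency is the fitted concentration of half-maximal effect; 0% = DMSO wells and -100% = cell-free medium wells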
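Knockdown cells (IDH1KD HT-1080) received compounds 2 h after plating at 750 cells/well and were kept 48 h at 37 °C in 5% FBS RPMI. A CellTiter-Glo luminescence read gave % activity for curve fitting.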
TDP1 cell CPT – DT40-hTDP1 cell growth loss with CPT; chicken DT40 Tdp1-/-;hTDP1 cells + 20 nM CPT, ATP luminescence, 48 h; Potency, µM (doses to about 46.2 µM), inactives show top-dose activity change, negative = growth inhibition, actives largely listed as inhibitors; actives 12% (n = 420,000); AID 686979; note: potency is the fitted concentration of half-maximal effect; nearly all actives have a fitted effect of over 55% in size
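Cell growth measured by CellTiter-Glo luminescence after a minimum 48 h, 37 C compound exposure with 20 nM CPT in Tdp1-knockout DT40 cells stably expressing hTDP1, seeded 400/well; qHTS titration format.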
Active calls of the source: *; i = inactive; ? = inconclusive; . = no result given; [ ] = remark or other dose. Compounds with a hit are over-represented: about 19% of the library has one in this group of screens. Unless noted, calls come from the whole dose curve; as a rule, active = well fitted curve in the direction sought with a large enough effect; inconclusive = small, poorly fitted or top-dose-only effect, or another doubt; inactive = no such curve, though single readings can be large; an effect the other way counts as inactive or inconclusive. Unless noted, % is set by controls: 0 for no effect and ±100 for the full control effect.

SMILES | ELG1 DNA repair | HT1080NT lethal | IL1B secr inh | DT40 TDP1 no CPT | HT1080 IDH1KD tx | TDP1 cell CPT
CCCn1c(CN2CCN(C(=O)OCC)CC2)nc2cc([N+](=O)[O-])ccc21 | 2% | -2% | 13 | ? | -10% | -17%
CC(=O)NC1C(O)C[C@@](O)(C(=O)O)OC1[C@@H](O)C(O)CO (stereo not given in full) | . | . | . | -8% | . | -2%
C=C[C@@H]1c2cccc(C)c2N(S(=O)(=O)c2ccc(C)cc2)[C@H](c2ccccc2)C1(C#N)S(=O)(=O)c1ccccc1 (stereo not given in full) | 17% | -10% | 35 | 21µM* | -7% | ?
CN1CCN(C(=O)CCN2C(=O)/C(=C/c3ccccc3Cl)SC2=S)CC1 | -4% | ? | -97* | 12µM* | ? | 16µM*
COc1ccc(CCC2(C)NC(=O)N(C(C)C(=O)Nc3ccccc3F)C2=O)cc1 (stereo not given) | -9% | -8% | -6 | 0% | -3% | -9%
C=CS(=O)(=O)N(Cc1ccc(Cl)c(Cl)c1)C[C@@H](O)CO | 9.2µM* | ? | -104* | 21µM* | ? | 21µM*
COC(=O)C1CCN(Cc2ccc3c(c2)CN(C(=O)C2CCCN(c4ccccn4)C2)CCO3)CC1 (stereo not given) | . | . | . | -28% | . | -14%
Cc1ccc(SC[C@H](Cc2ccccc2)N2CCN(C)CCC2=O)cc1 | 12% | -9% | -24 | ? | -6% | ?
COc1cc(Cl)c(C)cc1NC(=O)CSc1cc(Cl)ccc1Cl | 9% | -6% | 24 | 23µM* | -7% | ?
COc1ccc(Cl)cc1NC(=O)CN1CCC(NC(=O)C2CC2)CC1 | 9.2µM* | -3% | 20 | ? | -13% | 23µM*
Cc1ccc(SCCN2CCC(C(C)(C)C)CCC2=O)cc1 (stereo not given) | ? | -8% | 1 | ? | 0% | 9.2µM*
Cn1c(N)c(C(=O)Nc2ccc(-c3ccccc3)cc2)sc1=S | -30% | -3% | -1 | 21µM* | -8% | 23µM*
O=C(O)CCC(=O)CCC(=O)c1ccc(Cl)cc1 | 0% | 7% | 13 | 0% | -29% | -9%
COc1ccc(C2CC(c3cccc([N+](=O)[O-])c3)=NN2/C(C)=C/C(C)=O)cc1 (stereo not given) | . | -5% | 1 | ? | -4% | 16µM*
Cc1cccc(N2CCN(C(=O)CCc3nnc4n(CC(C)C)c(=O)c5ccccc5n34)CC2)c1C | . | . | . | ? | . | -21%
Cc1ccc(S(=O)(=O)NN=C(c2ccccc2)c2cccs2)cc1 | . | -16% | -12 | 12µM* | -13% | -19%
CC(=O)Nc1cccc(NC(=O)c2cc(-c3cccnc3)nc3ccc(Cl)cc23)c1 | 21µM* | ? | ? | ? | ? | ?
O=C(O)CCc1nnc2cnc3ccccc3n12 | . | . | . | 2% | . | 4%
COc1cccc(-c2ccc3ncnc(NCc4ccccc4OC)c3c2)c1 | . | . | . | 15µM* | . | ?
CN(C)CCCNC(=O)c1cccc(-c2cnc3cccnn23)c1 | . | ? | 0 | 2% | 3% | 1%
COc1ccc(-c2nc3c(c(=O)[nH]c(=O)n3Cc3ccccc3)n2C)cc1 | 4% | -6% | -1 | -7% | -3% | -4%
Cc1cccn2c(CN(C)CC3Cc4ccccc4O3)c(C(=O)N3CCCCC3)nc12 (stereo not given) | -4% | -5% | 19 | 3% | -10% | -19%
Cc1ccc(S(=O)(=O)N2[C@@H](c3ccc(C(C)(C)C)cc3)C(C(=O)O)=CC[C@H]2c2ccc(Cl)cc2)cc1 | -20% | ? | -11 | ? | ? | 23µM*
N#Cc1cccc(NC(=O)N2CCCC3(CCN(S(=O)(=O)c4ccccc4)CC3)C2)c1 | . | . | . | -28% | . | 6%
Cc1ccccc1NC(=O)c1cc2ccccc2o1 | ? | -14% | 1 | -7% | -9% | -19%
SMILES | ELG1 DNA repair | HT1080NT lethal | IL1B secr inh | DT40 TDP1 no CPT | HT1080 IDH1KD tx | TDP1 cell CPT
CCOC(=O)c1c(C)oc2cc(Br)c(OC(=O)N3CCOCC3)cc12 | 23µM* | -8% | -5 | -24% | -4% | -27%
CC1(C)CC(NC(=O)c2coc(=O)c(Br)c2)CC(C)(C)N1 | ? | 10% | -15 | 0.52µM* | 5% | 0.33µM*
CCCCN(CC)CCNC(=O)c1ccc2c(Cl)c3c(nc2c1)CCC3 | 25% | 21µM* | ? | 16µM* | 23µM* | ?
O=C(NCc1ccc(Cl)cc1)c1cc2c(s1)-c1ccccc1SC2 | . | . | . | -21% | . | 13%
COc1ccc(C2C(=O)N(C3CCCCCC3)CC(=O)N2Cc2ccccc2)cc1OC (stereo not given) | -4% | 9% | -7 | ? | 1% | ?
CS(=O)(=O)N1CCc2cc(C(=O)Nc3ccc(Br)cc3)ccc21 | -1% | -4% | -8 | -30% | 0% | -8%
CC(C)C[C@@H](CSc1ccccc1)N1CCN(CC(C)C)CCC1=O | ? | 5% | -4 | 14µM* | 4% | 29µM*
CN(C)c1ccc(C=c2c3ccccc3n3c2cc(-c2ccccc2)[n+]3C)cc1 | . | ? | -102* | 0.37µM* | 21µM* | 0.58µM*
Cc1ccc(NC(=O)c2ccc(N3CCOCC3)c([N+](=O)[O-])c2)cc1S(=O)(=O)N1CCOCC1 | 21µM* | -3% | -78* | 7.3µM* | -15% | 9.2µM*
CN(C)S(=O)(=O)c1ccc2c(c1)nnn2CCNC(=O)Nc1ccc(Cl)cc1 | . | . | . | -12% | . | -23%
Cc1ccc(S(=O)(=O)N2CCC(=O)N(CCOC(=O)Nc3ccccc3C)CC2)cc1 | 0% | 0% | -2 | ? | 1% | -27%
Cc1cc(-c2nnc3sc(-c4ccc(Cl)cc4Cl)nn23)n[nH]1 | 15% | 17% | ? | ? | 7%[9.24 µM] | ?
CCNC(=O)C1CCCN(Cc2ccc(OCc3ccccc3)cc2)CC1 (stereo not given) | . | ? | -6 | 7.3µM* | -4% | 18µM*
Cc1ccc(C)c(S(=O)(=O)Nc2ccc3scnc3c2)c1 | -26% | ? | -19 | 18µM* | 12µM* | 23µM*
O=C(O)c1ccc(CNC(=O)c2ccc3c(c2)C(=O)N(Cc2cccnc2)C3=O)cc1 | -8% | -6% | ? | 19% | -14% | -5%
CCN1CCN(Cc2ccc(NC(=O)c3ccc(C)c(NC(=O)c4ccno4)c3)cc2C(F)(F)F)CC1 | 6% | -14% | -65* | 6.5µM* | -10% | 13µM*
CCn1c(=O)c(CCC(=O)NCC2CCCO2)c(C)c2c(C)nn(-c3ccccc3)c21 (stereo not given) | -24% | -23% | -28 | ? | -15% | 16µM*
